Compounds with a hit are over-represented: about 1.7% of the library has one in this group of screens.
NOD2 RIPK2 PPI – blocks binding of human NOD2 to RIPK2 | O43353 | CHO BLA complementation NOD2-RIPK2, CCF4 ratio | inhibition, % at 4.98 µM | 360,000 tested, 0.38% active | AID 624267; in the data active = inhibition above about 21%;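 note: 0% = vehicle only and 100% = reference blocker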
Target sequence (O43353 whole entry, looked up): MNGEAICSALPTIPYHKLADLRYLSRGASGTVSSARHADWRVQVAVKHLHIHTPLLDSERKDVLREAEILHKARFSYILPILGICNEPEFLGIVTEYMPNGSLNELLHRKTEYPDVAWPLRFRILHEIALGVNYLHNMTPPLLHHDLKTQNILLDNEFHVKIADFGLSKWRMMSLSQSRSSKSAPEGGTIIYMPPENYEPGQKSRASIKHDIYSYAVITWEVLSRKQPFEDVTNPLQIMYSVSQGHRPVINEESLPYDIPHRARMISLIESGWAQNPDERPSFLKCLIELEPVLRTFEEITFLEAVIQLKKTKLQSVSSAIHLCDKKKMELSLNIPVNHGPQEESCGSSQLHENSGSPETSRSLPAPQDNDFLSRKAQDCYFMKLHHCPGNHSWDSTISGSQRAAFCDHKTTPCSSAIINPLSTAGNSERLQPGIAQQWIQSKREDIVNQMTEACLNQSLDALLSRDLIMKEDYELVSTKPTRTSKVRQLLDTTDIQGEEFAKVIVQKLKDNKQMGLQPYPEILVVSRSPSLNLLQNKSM
TLR4 MyD88 comp – TLR4-MyD88 interaction inhibition in cells | inhibition, % at 8.4 µM | 200,000 tested, 0.18% active | HeLa CL3-4 TLR4/MyD88 BLA complementation, FRET ratio; in the data active = inhibition above about 25%;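 note: 0% = vehicle and 100% = reference inhibitor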
TLR9-MyD88 block – inhibitors of human TLR9-MyD88 binding; 340,000 tested, 0.21% active; CHO BLA complementation TLR9-MyD88, CCF4 FRET ratio; Q9NR96+Q99836; inhibition, % at 4.98 µM;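 active = inhibition above the mean over all tested compounds plus 3 SD, cut at about 21% in these data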;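 note: 0% = DMSO only wells and 100% = clavulanate BLA inhibitor control wells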
ABCB6 inh 2 – inhibitors of human ABC transporter ABCB6; Q9NP58; K562-ABCB6 porphyrin accumulation, flow cytometry, 1 h; stronger effect = lower value; fluorescence ratio to DMSO, % at 10 µM; 360,000 tested, 0.19% active; AID 602162;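 active = fluorescence ratio to DMSO below 75%, the collection mean minus 3 SD; inconclusive = too few cells collected in the well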;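 note: signal is porphyrin accumulated inside mitochondria; 100% equals median channel fluorescence of DMSO control wells; lower ratio means ABCB6 inhibition with less porphyrin fluorescence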
Myeloid diff 2 – myeloid differentiation induction | ER-HoxA9 myeloid progenitors, lysozyme-GFP differentiation, flow cytometry | calls only at 10 µM | 360,000 tested, 1% active | AID 624256;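 active = normalized GFP-positive differentiation at or above the plate's own cutoff, the solvent-only control mean plus 3 SD; inconclusive = no clear call, values can overlap the other calls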;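 note: cells exposed to compound for four days before flow analysis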
Numbers without * were called inactive; i = inactive; ? = inconclusive; . = no result shown; + = active, no number.

SMILES	NOD2 RIPK2 PPI	TLR4 MyD88 comp	TLR9-MyD88 block	ABCB6 inh 2	Myeloid diff 2
Cc1ccc(OCC(=O)Nc2nc(C)c(Cl)cc2Cl)c([N+](=O)[O-])n1	-0.4	.	-12.8	96.0	i
OCCCc1nc2ccccc2n1CCc1ccccc1	-1.1	11.2	1.3	100.0	i
COc1ccccc1N1C(=O)N(C(C)=O)C2C1Nc1ccccc1N2C (centres undefined)	6.8	-3.0	-4.0	190.0	+
CN1CCc2c(sc(/N=C/c3ccco3)c2C(N)=O)C1	-14.6	8.5	-2.5	107.0	i
COCCNC(=S)N1CCN(C(c2ccccc2)c2ccccc2)CC1	4.8	.	1.2	95.0	i
COc1cc(CNc2ccc3[nH]c(=O)[nH]c3c2)ccc1OCc1c(F)cccc1Cl	-8.8	.	3.4	90.0	i
COc1ccc(/C=C/C(=O)c2c(C)nc3ccccn23)cc1	3.7	10.3	-7.4	95.0	i
CC(=O)N1[C@H](C)C=C[C@]1(Cc1ccccc1)C(=O)NCCN1CCOCC1	-3.8	.	-2.9	95.0	i
O=C(c1cccc(F)c1)N1CCC2(CC1)NCCc1[nH]cnc12	10.4	.	17.3	98.0	+
c1nc(C2CCCCC2)cc2cc3c(cc12)OCO3	5.1	.	-0.8	93.0	i
CSc1cccc(NC(=O)Cc2ccccc2[N+](=O)[O-])c1	2.6	11.7	-7.2	103.0	i
O=C(NNC(=O)c1ccc(NC(=O)c2ccccc2)cc1)Nc1ccccc1	1.2	-19.6	-0.9	91.0	+
Oc1ccc(C[C@@H]2CNCCN2CCc2cccc3ccccc23)cc1	-5.9	.	1.7	99.0	+
O=C(CSc1c2c(nc3ccccc13)CCCC2)NCc1ccco1	-3.4	-1.9	6.2	97.0	i
COc1cc(-c2c(C(C)=O)c(C)nc3c2C(=O)c2ccccc2-3)cc(OC)c1OC	11.6	.	-13.3	99.0	i
Cc1ccccc1Sc1ccc(N)cn1	-5.7	.	.	119.0	+
C/C(=N\NS(=O)(=O)c1ccc(C)c([N+](=O)[O-])c1)c1cc2ccccc2o1	-15.6	-2.3	-1.6	95.0	+
COc1ccc(C)cc1Nc1n[n+](-c2ccccc2)c(-c2cc([N+](=O)[O-])cc(OC)c2O)s1	3.1	.	1.6	474.0	+
O=C(COC(=O)Cc1ccccc1F)NNC(=O)c1ccc([N+](=O)[O-])cc1	4.5	.	7.3	97.0	i
C#CCOCCOCCOCCNc1nc(N2CCN(C(=O)CCCCCCCCCCNC(=O)[C@H](CCCCN)n3cc(C[C@@H](C)CC)nn3)CC2)nc(N2CCN(C(=O)CCCCCCCCCCNC(=O)[C@H](CCCN=C(N)N)n3cc(C[C@@H](C)CC)nn3)CC2)n1	73.3*	.	34.0*	102.0	i
CCc1ccc2nc(N3CCN(C(=O)C(C)(C)C)CC3)sc2c1	-4.6	.	16.6	97.0	+
CCC(=O)Nc1ccc(C2C(=O)c3ccccc3C2=O)cc1	-2.2	.	-8.4	99.0	i
Cc1ccc(S(=O)(=O)N2CCC(C(=O)OC(C)C(=O)NC3CCCCC3C)CC2)cc1 (centres undefined)	-5.9	.	-7.6	100.0	i
N#C/C(=C/C=C/c1ccccc1)C(=O)Nc1ccccc1	-12.7	-4.8	-5.0	96.0	+
CC(=O)O/N=C/c1c(N2CCOCC2)n(C)c2ccccc12	-0.2	-11.0	-11.6	52.0*	i
SMILES	NOD2 RIPK2 PPI	TLR4 MyD88 comp	TLR9-MyD88 block	ABCB6 inh 2	Myeloid diff 2
CC(C)c1ccc(NC(=O)C2Cc3c(-c4cccc(F)c4)ccnc3O2)cc1 (centres undefined)	-5.0	.	.	97.0	i
CCOc1ccc2nc3cc(NCc4ccc(OC)cc4)ccc3c(N)c2c1	0.1	.	-7.6	243.0	+
CC(=O)Nc1ccc(S(=O)(=O)NCCSCc2cccc(Cl)c2)cc1	-7.2	-6.0	-3.4	97.0	+
CCCCc1ccc(NC(=O)Nc2cnccn2)cc1	-10.1	.	-61.3	98.0	+
O=C(NC1CC1)C1CC(=O)N(c2cccc(Cl)c2)C1 (centres undefined)	6.5	.	-4.6	99.0	+
O=C(CCNC(=O)c1ccc(Br)cc1)Nc1ccccc1N1CCCC1	-1.4	.	1.2	102.0	i
Cc1ccc(SCC(=O)OCC(=O)NC(C)c2ccc(Br)cc2)cc1 (centres undefined)	-0.7	.	-9.2	96.0	i
CCC(CN(C)C)Oc1cc(NCc2ccccc2)c2ncn(C(C)C)c2c1 (centres undefined)	0.8	.	2.2	139.0	+
Cc1nc(Nc2cccc(F)c2)c2oc3ccccc3c2n1	-1.0	.	-8.7	504.0	+
CCN(CC)S(=O)(=O)c1ccc(C(=O)Nc2cc(S(=O)(=O)N3CCOCC3)ccc2O)cc1	2.0	.	-0.8	98.0	i
O=C1NCN(C2CCCCC2)CN1	-4.7	.	-4.1	88.0	i
Cc1nc(N)nc(N)c1Oc1ccc(Cl)cc1	1.4	.	-8.2	96.0	+
COc1ccc(-c2c(C)c3ccc(O)cc3oc2=O)cc1OC	-6.6	.	-5.2	102.0	i
Cc1ccc(S(=O)(=O)N(C)/N=C/c2ccc(N(C)C)cc2)cc1	2.8	.	1.3	97.0	i
COc1ccccc1N1CCN(C(=O)C(C)NC(=O)c2ccco2)CC1 (centres undefined)	-3.5	.	5.0	97.0	i
CN(C)CCCN(C(=O)c1ccc2c(c1)CCCC2)c1nc2ccc(Cl)cc2s1	9.2	9.9	-0.1	101.0	+
CC(=O)Nc1ccc2nc3c(=O)n(C)c(=O)n(C)c3nc2c1	-10.4	.	-9.2	152.0	+
CCCCNc1c(-c2ccc(SC(C)CC)cc2)nc2cnccn12 (centres undefined)	69.0*	.	53.8*	175.0	+
COc1ccc(CNC(=O)C(C)OC(=O)c2cccn2C)cc1 (centres undefined)	-10.9	9.3	2.4	90.0	i
CCOc1cc(/C=N/NC(N)=O)ccc1OCC(=O)Nc1ccc(C)c(C)c1	-0.9	-5.3	-4.9	93.0	i
CCOC(=O)C1CCN(Cc2ccc(OC)c(C)c2OC)CC1	-3.0	-5.8	1.9	90.0	i
CC(C)[C@H](N)C(=O)N[C@H]1CCC2C3CC=C4C[C@@H](O)CC[C@]4(C)C3CC[C@@]21C (some centres undefined)	-9.9	.	-3.5	100.0	?
CCN(CC)C(C)C(=O)Nc1c2c(cc3c1CCC3)CCC2 (centres undefined)	1.0	-8.2	5.8	110.0	+
CN(C)CCN1CC(O)=C(c2nc3ccccc3s2)C1=N	-4.5	.	-0.2	100.0	i
Cc1ccc(/C=C\c2nccc3c2[nH]c2ccccc23)cc1	-36.1	-96.5	-48.0	99.0	+
Nc1c(C(=O)c2ccccc2)sc2snc(SCC(=O)c3ccccc3)c12	1.6	-4.7	15.9	200.0	+
Cc1oc(C(C)(C)C)cc1C(=O)N1CCCC1C(=O)O (centres undefined)	-12.2	3.9	1.0	100.0	+
COc1ccc(-c2ccc(C(=O)Nc3ccc4c(c3)OCO4)c3occc23)c(C)c1	-7.4	.	.	118.0	i

Source: PubChem (several laboratories)
